Measurements published in PubChem BioAssay AID602379 (National Center for Advancing Translational Sciences (NCATS), 2012).
Unmarked numbers belong to inactive results. The call rests on the fitted dose curve; in most records, active means well fitted curve in the direction sought with a large enough effect; inactive means no such curve, though single readings can be large or run the other way.

molecular target: Pyruvate kinase PKLR (Homo sapiens) (UniProt P30613); assay: qHTS for Activators of Human Muscle Isoform Pyruvate Kinase: Extended Characterization against Liver Pyruvate Kinase; conditions: purified hPK-L, ATP via Kinase-Glo luminescence, 1 h; series mostly up to 57.3 µM; activity change, positive = activation: at the top concentration
Sequence (P30613 whole entry, looked up, canonical isoform): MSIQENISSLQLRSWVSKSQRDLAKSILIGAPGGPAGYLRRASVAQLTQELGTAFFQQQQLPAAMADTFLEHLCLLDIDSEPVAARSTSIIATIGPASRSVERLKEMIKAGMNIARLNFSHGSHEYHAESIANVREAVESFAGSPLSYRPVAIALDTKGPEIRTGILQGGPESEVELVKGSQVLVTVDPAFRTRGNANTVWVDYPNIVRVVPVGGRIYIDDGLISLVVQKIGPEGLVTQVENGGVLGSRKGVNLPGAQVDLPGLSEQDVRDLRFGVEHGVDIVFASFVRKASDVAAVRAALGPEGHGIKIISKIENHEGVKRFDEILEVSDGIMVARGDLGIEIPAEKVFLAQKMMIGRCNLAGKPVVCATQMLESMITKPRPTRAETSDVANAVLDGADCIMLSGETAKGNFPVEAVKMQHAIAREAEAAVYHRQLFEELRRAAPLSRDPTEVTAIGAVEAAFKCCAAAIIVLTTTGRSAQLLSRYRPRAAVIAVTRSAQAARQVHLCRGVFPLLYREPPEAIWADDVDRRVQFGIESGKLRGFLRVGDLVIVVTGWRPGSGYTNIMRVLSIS
Procedure: Human pyruvate kinase liver (hPK-L) enzyme was supplied as a highly purified (>95% pure) preparation from Harvard Medical School and assayed for its ability to generate ATP from ADP using phosphoenolpyruvate (PEP) as a substrate. ATP generation was detected in a coupled reaction by luciferase-mediated luminescence, an ATP-dependent process. Pyruvate kinase substrates, PEP and ADP, were present in the assay at Km and approximately 10-fold below Km respectively. The enzyme was assayed at an intermediate level of activity to screen for both inhibitors and activators. NIH Chemical Genomics Center [NCGC] NIH Molecular Libraries Probe Centers Network [MLPCN] MLPCN Grant: MH085679 Assay Submitter (PI): Matthew G. Vander Heiden, Harvard Medical School
Three uL of substrate mix (at r.t.) in assay buffer (50 mM Imidazole pH7.2, 50 mM KCl, 7 mM MgCl2, 0.01% Tween 20, 0.05% BSA) was dispensed into white solid bottom 1,536 well microtiter plates so that the final concentrations of substrates in the assay were 0.1 mM ADP and 0.5 mM PEP. 23 nL of compound were delivered by a pin tool and 1 uL of enzyme mix (final concentration of 0.1 nM) in assay buffer (4 degree Celsius) was added. Plates were incubated at room temperature for 1 hour. Two uL of detection mix (Kinase-Glo, Promega; at 4 degree Celsius protected from light) was added and luminescence read by a ViewLux (Perkin Elmer) at 1 second exposure/plate. Data were normalized to the uninhibited (row 31). Additionally, a no enzyme and 5-fold enzyme control was dispensed in row 32, split equally between the two conditions.

| Structure (SMILES) | activity change, positive = activation |
| --- | --- |
| Cc1cc2c(s1)c1cnn(Cc3cc(F)ccc3F)c(=O)c1n2C | 5.89% |
| Cc1cc2c(s1)c1cnn(Cc3ccc(F)cc3F)c(=O)c1n2C | 5.82% |
| Cc1cc2c(s1)c1cnn(Cc3cc(F)c(F)cc3F)c(=O)c1n2C | 5.78% |
| COc1cccc(Cn2ncc3c4sc(S(C)=O)cc4n(C)c3c2=O)c1 (stereo not given) | 5.38% |
| Cc1cc2c(s1)c1cnn(Cc3c(Cl)ccc(C)c3F)c(=O)c1n2C | 13.2% |
